# The source made the active and inactive calls. The call rests on the fitted dose curve; in most records, active means well fitted inhibition curve with a large enough effect; inconclusive means small, poorly fitted or top-dose-only effect; inactive means no such curve, though single readings can be large or run the other way.
# Assay: qHTS assay for measurement of the activity of small molecule inhibitors on Zika virus induced Caspase-3 activity in human astrocytoma cells (AID 1224859)
# Conditions: SNB-19 ZIKV-induced caspase-3/7, luminescence, 6 h; series mostly up to 45.7 µM
# In short: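 Percent inhibition of virus-induced caspase-3/7 signal is calculated against uninfected and ZIKV-infected control cells. Cells are SNB-19, infected at 2 FFU/cell for 6 h after 1 h compound exposure.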
row,SMILES,outcome
1,O=C(O)P(=O)(O)O,inactive
2,CC(C)n1c(/C=C/[C@@H](O)C[C@@H](O)CC(=O)O)c(-c2ccc(F)cc2)c2ccccc21,inactive
3,C=C[C@H]1CN2CC[C@H]1C[C@@H]2[C@@H](O)c1ccnc2ccc(OC)cc12,inactive
4,CC(C)NCC(O)c1ccc2ccccc2c1 (configuration not stated),inactive
5,CC(=C(CCOC(=O)C(C)C)SSC(CCOC(=O)C(C)C)=C(C)N(C=O)Cc1cnc(C)nc1N)N(C=O)Cc1cnc(C)nc1N,inactive
6,CC1(C)OC[C@@H]2O[C@@]3(C(=O)O)OC(C)(C)O[C@H]3[C@@H]2O1,inactive
7,CN1CCN(c2c(F)cc3c(=O)c(C(=O)O)cn4c3c2SCC4)CC1,inactive
8,Cc1cccc(C)c1NC(=O)CN1CCCCCC1,inactive
9,CCN(CC)CCOC(=O)C(Cc1cccc2ccccc12)CC1CCCO1 (configuration not stated),inactive
10,Cc1cc(-c2ccccc2)nnc1NCCN1CCOCC1,inactive
11,CCN1CCN(C(=O)N[C@@H](C(=O)N[C@@H]2C(=O)N3C(C(=O)O)=C(CSc4nnnn4C)CS[C@H]23)c2ccc(O)cc2)C(=O)C1=O,inactive
12,O=C(CN1CCN(Cc2ccc3c(c2)OCO3)CC1)N1c2ccccc2Sc2ccccc21,inactive
13,CC(=O)OC[C@H]1O[C@@H](n2ncc(=O)[nH]c2=O)[C@H](OC(C)=O)[C@@H]1OC(C)=O,inactive
14,O=S(c1cc(Cl)cc(Cl)c1O)c1cc(Cl)cc(Cl)c1O,inactive
15,Oc1ccc(Cl)cc1Cc1cc(Cl)ccc1O,inactive
16,CC[C@H](c1ccc(O)cc1)[C@@H](CC)c1ccc(O)cc1,inactive
17,Cc1ccc(O)c([C@H](CCN(C(C)C)C(C)C)c2ccccc2)c1,inactive
